The structures appear in SMILES notation. Compounds without any hit were thinned out: in the full panel of roughly 83,000, 20% have a hit.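 Assay: single dose, 48 h. Readout: percent growth (0 = no net growth; negative = cell death). Active: <10.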 A number with no mark means an inactive call. The source made the active and inactive calls.

In this experiment the test system is MDA-MB-468 breast. Nature of the experiment: NCI-60 one-dose screen, 48 h (100 = growth as untreated, 0 = no growth, -100 = all killed). The conditions noted are these: 10 µM unless noted.
On to `C=C1C(=O)O[C@H]2[C@H]1CC/C(COC(=O)n1ccnc1C)=C\CC[C@@]1(C)O[C@@H]21`, for which the growth was 76.4%.

On to `CN(C)CCCNC(=O)C(c1ccccc1)c1ccccc1`, for which the growth is 111%.

For `C=C1C(=O)O[C@H]2[C@H]1CC/C(COC(=O)CCCCCCC(=O)OC/C1=C/CC[C@@]3(C)O[C@H]3[C@H]3OC(=O)C(=C)[C@@H]3CC1)=C\CC[C@@]1(C)O[C@@H]21`, the growth was -23.9% (active). As for `O=C(/C=C/C12c3ccccc3C(c3ccccc31)C1C(=O)N(c3ccccc3)C(=O)C12)c1ccc(Cl)cc1` (stereo not given), the figure is 3.08% (active); as for `O=C(CCN1C(=O)/C(=C/c2ccccc2F)SC1=S)N1CCOCC1`, 24.7%.

Take `Nc1ncc(-c2ccc3ncnc(Nc4cccc(Cl)c4)c3c2)cn1`: the growth is -26.4% (active).

As to `CC1OC(n2c3ccccc3c3c4c(c5c6ccccc6[nH]c5c32)C(=O)N(CCN[C@H]2CCC[C@@H]2N)C4=O)CC(O)C1O` (stereo not given in full), the growth was -20% (active). For `Cc1ccc(S(=O)(=O)Oc2ccc3sc4cccc(NCCN(C)C)c4c(=O)c3c2)cc1` the value was -91.7% (active); for `O=C1CC(c2nc3ccccc3[nH]2)CN1C1CCCCC1` (stereo not given), 110%. As for `NC(=NCCCOc1ccc(F)cc1)Nc1ccc(Cl)cc1`, the figure is 12.5%; as for `O=C(NCCNc1nccc(-c2c(-c3cccc(O)c3)nc3sccn23)n1)Nc1cccc(C(F)(F)F)c1`, -40.6% (active); as for `O=[N+]([O-])c1cccc(/C=C/c2ccc3ccccc3n2)c1`, 71.2%. `CC1Cc2c(Cl)ncnc2N(C)c2ccc(O)cc21` (stereo not given): the growth was -6.93% (active).

As for `CCCCOC(=O)c1cccc([N+](=O)[O-])c1`, the growth is 101%.

As to `O=C(O)C(c1ccccc1)N1C(=O)CSC1=S` (stereo not given), the growth was 101%.

In the case of `CC[C@]12C=CCN3CC[C@@]4(c5ccc(OC)cc5N(C)[C@H]4[C@@](O)(C(=O)OC)[C@@H]1OC(=O)CCCN1CCOCC1)[C@@H]32`, the growth was 108%. For `CC1=C2[C@@H](CC1)[C@]1(C)O[C@@](c3ccccc3)(C[C@H]1OC(=O)CO)[C@H]2OC(=O)/C=C/c1ccccc1` the value was 91.1%; for `COc1ccccc1-n1c(SCc2cc(OC)c(OC)c(OC)c2)nc2ccc(Cl)cc2c1=O`, 21.5%; for `COc1cc2c(cc1-c1c(C)noc1C)ncc1nc(C3CCC(F)(F)CC3)n([C@@H](C)COC(F)F)c12`, 39.3%. For `CN(C)CCCN(c1nc(C(Cl)(Cl)Cl)ns1)c1nc(C(Cl)(Cl)Cl)ns1` the value was 14.5%; for `COc1ccc(-c2cn[nH]c2-c2cc(OC)c(OC)c(OC)c2)cc1`, 11.8%; for `CC(O)CNC(Cc1ccccc1)c1ccc2c(c1)OCO2` (stereo not given), 101%. For `O=C(NC1CCN(Cc2ccccc2)CC1)c1cc2nc(-c3ccc(Cl)s3)cc(C(F)(F)F)n2n1` the value was -66.2% (active); for `CCN1C(=O)N(CC)C2C1NN=c1s/c(=C\c3ccc(Cl)cc3Cl)c(=O)n12` (stereo not given), 5.35% (active). As to `Cc1nc2n(c(=O)c1CCN1CCC(c3noc4cc(F)ccc34)CC1)CCC[C@@H]2O`, the growth was 100%. As for `O=C(NNc1nc2cc(F)c(F)cc2n2cccc12)c1ccncn1`, the figure is -25.6% (active). For `Cc1ccc(-c2cnc3sc(C(=O)NCCc4ccccc4)c(C)n23)cc1` the value was 93.1%; for `C=C1C(=O)O[C@H]2[C@H]1CC/C(C=Nc1c(N)cc(C(F)(F)F)cc1Br)=C\CC[C@@]1(C)O[C@@H]21`, -16.6% (active). With `C=C1C(=O)O[C@H]2[C@H]1CC/C(COC(=O)c1ccc(Br)cc1)=C\CC[C@@]1(C)O[C@@H]21`, the growth was -23.1% (active).

With `CCOc1ccc(C(C[N+](=O)[O-])Sc2ccccc2N)cc1` (stereo not given), the growth was -58.4% (active). For `C=C(C)[C@@H]1CC[C@]2(C(=O)N3CCN(C)CC3)CC[C@]3(C)[C@H](CC[C@@H]4[C@@]5(C)CC(CCCNC(C)=O)(CCCNC(C)=O)[C@H](OC(C)=O)C(C)(C)[C@@H]5CC[C@]43C)[C@@H]12` the value was 99.2%; for `Cc1ccc([P+](Cc2ccccc2)(c2ccccc2)c2ccccc2)cc1`, -13.5% (active). For the molecule `CC(C)(C)Nc1c(-c2c3ccccc3cc3ccccc23)nc2ccccn12`, the growth is 68.4%. For `Nc1nc(SCc2cccnc2)c2ncn(C3OC(CO)C(O)C3O)c2n1` (stereo not given), the growth is 97.4%. For `CC1(C)N=C(N)N=C(N)N1c1ccc(OCC(=O)Nc2ccccc2)c(Cl)c1` the value was 56.8%.

For the origin of these results see PubChem BioAssay (NCI).
